VP16 counter = inhibits Gal4-VP16 luciferase reporter, ROR gamma counter-screen; Drosophila S2 Gal4-VP16 UAS-luciferase, luminescence, 20 h; Potency, µM (titrated, usually from 53.6 µM), most hits filed as inhibitors; 3.5% of 310,000 active; AID 2546;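 also: Gal4-VP16 expression switched on by copper sulfate through the metallothionein promoter; nearly all actives have a fitted effect of over 50% in size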
Integrin act MD = activates integrin-mediated alleviation for muscular dystrophy; alpha7betagal myoblasts, beta-gal FDG fluorescence, 48 h; 0.064% of 350,000 active; Potency, µM (series often up to 38.3 µM), hits mostly activators; also: nearly all actives have a fitted effect of over 60% in size
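Alpha7betagal+/- myoblasts (passage 13) were plated 16-24 hr, then exposed to compounds (1:260 dilution of DMSO stock) for 48 hours at 37C. After MPER lysis, β-galactosidase reporter activity was read as FDG fluorescence (ex 480/em 540) after 30 minutes.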
RORgamma inh = inhibitors of mouse ROR gamma transcriptional activity; Drosophila S2 Gal4-RORgamma UAS-luciferase reporter, 20 h; P51450; 5.4% of 310,000 active; Potency, µM (top dose mostly 53.6 µM), actives largely listed as inhibitors; also: nearly all actives have a fitted effect of over 60% in size
Target sequence (P51450 whole entry, looked up, the tested form may be a part): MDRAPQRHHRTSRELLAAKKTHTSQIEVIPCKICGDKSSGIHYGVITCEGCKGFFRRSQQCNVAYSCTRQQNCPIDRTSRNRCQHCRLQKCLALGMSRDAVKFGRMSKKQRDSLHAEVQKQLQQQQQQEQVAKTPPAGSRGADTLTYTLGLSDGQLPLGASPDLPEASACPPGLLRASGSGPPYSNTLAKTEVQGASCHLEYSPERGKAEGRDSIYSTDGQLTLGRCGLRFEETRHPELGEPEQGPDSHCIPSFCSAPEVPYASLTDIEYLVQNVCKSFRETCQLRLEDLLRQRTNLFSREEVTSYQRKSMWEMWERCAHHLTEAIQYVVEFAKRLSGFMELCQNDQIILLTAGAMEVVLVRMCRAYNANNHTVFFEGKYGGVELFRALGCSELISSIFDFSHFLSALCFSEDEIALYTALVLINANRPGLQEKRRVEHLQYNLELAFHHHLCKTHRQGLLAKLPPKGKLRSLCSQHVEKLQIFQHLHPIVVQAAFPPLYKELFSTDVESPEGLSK
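Luminescence from a UAS-regulated Photinus luciferase reporter in stably transfected Drosophila Schneider cells is measured; decreased signal marks ROR gamma inhibition. Fusion expression is induced by 700 uM copper sulfate for 20 hr.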
Giardia kill = kills Giardia lamblia. Giardia lamblia trophozoite viability. activity change, % at 7.66 µM, hits read low. 0.15% of 340,000 active. AID 540267; in the data active = activity change below about -80%; inconclusive = between about -30% and that limit;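 also: parasites exposed to compound for two days anaerobically before the ATP read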
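Viability, read as ATP luminescence: trophozoites at 100 cells/well, compound added, 48 hrs anaerobic at 37 deg C, then 15-30 min room-temperature development before reading.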
ERG-DNA inh = blocks human ERG Ets domain binding to DNA; P11308; fluorescence polarization, His-ERG Ets domain / labelled DNA; Potency, µM (top dose mostly 76.9 µM), usual class: inhibitors; 0.028% of 370,000 active; AID 624246; active = well fitted inhibition curve with a large enough effect in the polarisation, with a control signal flat; inconclusive = small, poorly fitted or top-dose-only effect, or effect the other way, or a change in a side signal; inactive = no such curve, though single readings can be large or run the other way; the % refers to the polarisation;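 also: polarization taken with two DNA probes labelled with fluorescein and Texas red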
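His-tagged ERG Ets domain (1 uM in the protein solution; 300mM KCl, 50mM Tris-HCl, 1mM EDTA, 1mM DTT, pH 7.5) received compound, then a probe mix of 5 nM fluorescein-DNA and 100nM Texas-615-DNA. Fluorescence polarization was read for both dyes.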
Of the large screens only hits and unclear results are named; the others gave an inactive call. Only a selection was taken, and hits are over-represented in it overall. Unless noted, calls follow the shape of the dose curve; as a rule, active = well fitted curve in the direction sought with a large enough effect; inconclusive = small, poorly fitted or top-dose-only effect, or another doubt; inactive = no such curve, though single readings can be large; an effect the other way counts as inactive or inconclusive.

CCCc1cc(-c2n[nH]c(=S)n2-c2cccc(C)c2)cs1	VP16 counter inconclusive, RORgamma inh 1.4µM
Cc1ccc(-c2sc(-c3ccccc3)nc2CC(=O)Nc2ccccc2F)cc1	VP16 counter 5µM, RORgamma inh inconclusive
CCN(CC)CCCNc1nc2cc(OC)c(OC)cc2c2nc(-c3ccccc3)nn12	VP16 counter inconclusive, RORgamma inh 10µM, ERG-DNA inh inconclusive
CC#CCOCC/C=C1/c2ccccc2C(OC)C1C (centres undefined)	none (no result: Integrin act MD, Giardia kill, ERG-DNA inh)
CC(C)(C)OC(=O)N/N=C\C=C\c1ccc2c(c1)OCO2	RORgamma inh inconclusive
CCc1ccc(-c2nc(CSCC(=O)N3CCN(c4ccc(F)cc4)CC3)c(C)o2)cc1	none (no result: VP16 counter, Integrin act MD, RORgamma inh, Giardia kill)
CNC(=O)c1ccc2nc(-c3cccc(C)c3)c(-c3cccc(C)c3)nc2c1	none (no result: VP16 counter, Integrin act MD, RORgamma inh, ERG-DNA inh)
COc1ccc2nc(C)c3c(c2c1)OC(C(C)(Cl)Br)C3 (centres undefined)	RORgamma inh 5.01µM
Cc1cn2c(=O)cc(COC(=O)c3ccc(NC(=O)c4ccccc4C)cc3)nc2s1	none (no result: VP16 counter, Integrin act MD, RORgamma inh, Giardia kill)
O=C(CS(=O)(=O)c1ccccc1)Nc1nnc(-c2cccs2)o1	none (no result: VP16 counter, RORgamma inh)
CS(=O)(=O)c1ccc(S(=O)CC(=O)Oc2ccc(Cl)cc2)c([N+](=O)[O-])c1 (centres undefined)	RORgamma inh 3.98µM
CCOC(=O)c1c(NC(=O)/C=C/C(=O)O)sc(C)c1-c1ccc(F)cc1	RORgamma inh inconclusive
CN1C(=S)SC(C)(NO)C1(C)C (centres undefined)	VP16 counter inconclusive, RORgamma inh 16µM
CC(=O)c1cccc(NS(=O)(=O)c2cc(OCC(N)=O)c(C)cc2Cl)c1	none
O=C1OC2(c3cc(Br)c(O)c(Br)c3Oc3c2cc(Br)c(O)c3Br)c2c(Cl)c(Cl)c(Cl)c(Cl)c21	none (no result: Integrin act MD, Giardia kill, ERG-DNA inh)
CCc1c(C)nc2nncn2c1NCc1ccccc1	none (no result: VP16 counter, Integrin act MD, RORgamma inh, Giardia kill)
Cc1nc(NC(C)c2ccccc2)c2oc3ccccc3c2n1 (centres undefined)	VP16 counter 13µM, RORgamma inh inconclusive
Cc1cccc(-n2ncc3c(Nc4ccc(F)cc4)ncnc32)c1	VP16 counter 11µM
CC(C)(C)C(=O)NC(=S)Nc1cc(C(F)(F)F)ccc1N1CCOCC1	VP16 counter inconclusive, RORgamma inh 13µM
Cc1ccc2nc(Nc3nc(C)cc(C(F)(F)F)n3)nc(C)c2c1	VP16 counter inconclusive
S=C(NCCCc1ccccc1)Nc1ccccc1	VP16 counter 4µM, RORgamma inh 16µM
CCCC(C)C(=O)Nc1nc(C)c(-c2csc(Nc3ccc(Cl)cc3)n2)s1 (centres undefined)	VP16 counter 11µM, RORgamma inh inconclusive
CCCCc1ccc(NC(=O)COc2ccc(C(=O)Nc3ccccc3OCC)cc2)cc1	VP16 counter 10µM, RORgamma inh inconclusive
CN(Cc1ccccc1)C(=S)NC(=O)c1ccc(-c2ccccc2)cc1	VP16 counter 0.0891µM, RORgamma inh 0.282µM
COc1ccc(S(=O)(=O)N2CCCCCC2)cc1NC(=O)CCNC(=O)c1ccccc1Cl	none (no result: VP16 counter, RORgamma inh, Giardia kill, ERG-DNA inh)
O=C(Nc1cccnc1)c1cc2c(ccc3ccccc32)o1	VP16 counter inconclusive, RORgamma inh 1.4µM
COc1ccc(C2CC(c3cccs3)=NN2C(=O)COC(=O)c2cncc(Br)c2)cc1OC (centres undefined)	none
COc1ccc(C(N)=S)cc1	VP16 counter inconclusive, RORgamma inh 12.6µM
Cn1nc(C(C)(C)C)cc1C(=O)NCc1ccc(N2CCCC2=O)cc1	VP16 counter 0.56µM, RORgamma inh inconclusive
CCN1CCN(c2ncc3c(n2)CCN(Cc2sccc2C)C3)CC1	none (no result: VP16 counter, Integrin act MD, RORgamma inh, Giardia kill)
CN(C)c1ccc(Nc2nc(N)c3ccccc3n2)cc1	VP16 counter 3.5µM, RORgamma inh inconclusive, Giardia kill inconclusive
Cc1nc2ccccc2n1CC(O)COc1ccc(C(=O)O)cc1 (centres undefined)	none (no result: VP16 counter, Integrin act MD, RORgamma inh, Giardia kill)
CN(C)C(CNC(=S)Nc1cccc(Cl)c1)c1ccccc1 (centres undefined)	VP16 counter 12.6µM, RORgamma inh 3.98µM
CC1(C)CC=CC(COC(=O)c2ccccc2C(=O)O)C1 (centres undefined)	none (no result: VP16 counter, RORgamma inh)
Cc1c(CCC(=O)NCCCn2ccnc2)c(=O)oc2cc3oc4c(c3cc12)CCCC4	VP16 counter 15.8µM, RORgamma inh 1.26µM
S=C(NCCCc1cnc[nH]1)NCCCN(Cc1ccc(Cl)cc1)c1ccc(Br)cc1	none (no result: VP16 counter, Integrin act MD, RORgamma inh, ERG-DNA inh)
CCOC(=O)C(NC(=O)c1cccnc1)(Nc1cccc(C)n1)C(F)(F)F (centres undefined)	none
Cn1c(=S)c2[nH]c(SCCN3CCCC3)nc2n(C)c1=O	VP16 counter inconclusive, RORgamma inh 1µM
Cc1cc(NC(=S)Nc2ccc(C)c(Cl)c2)n[nH]1	VP16 counter 1µM, RORgamma inh 0.355µM
C[C@H](NC(=O)[C@@H](Cc1c[nH]c2ccccc12)NC(=O)[C@@H](N)Cc1cnc[nH]1)C(=O)N[C@@H](Cc1c[nH]c2ccccc12)C(=O)N[C@H](Cc1ccccc1)C(=O)N[C@@H](CCCCN)C(N)=O	none (no result: Integrin act MD, Giardia kill, ERG-DNA inh)
COc1ccc(C2C(C(C)=O)=C(O)C(=O)N2CCc2c[nH]c3ccccc23)cc1OC (centres undefined)	none
Clc1ccc(-c2nc3ccccn3c2CN2CCCCC2)cc1	RORgamma inh 17.8µM
O=C(C=Cc1ccccc1O)c1ccccc1O	none (no result: VP16 counter, RORgamma inh)
O=C(NCc1cccc(Cl)c1)c1cc(COc2ccc3ncccc3c2)on1	VP16 counter 10µM
CC1CCN(c2nc(/C=C/c3ccccc3)nc3ccccc23)CC1	VP16 counter inconclusive, Integrin act MD inconclusive, RORgamma inh 16µM
O=C(N/N=C/c1ccccn1)c1ccncc1	none
Cc1cccc(NC(=S)N/N=C/c2c[nH]c3ccccc23)c1	VP16 counter 5.6µM, RORgamma inh 2.5µM
Cc1nn(C)c(C(=O)Nc2ccc(Cn3cccn3)cc2)c1[N+](=O)[O-]	none
Cc1cccc(CSc2nc3c(cc2C#N)CCC3)c1	RORgamma inh inconclusive
COc1ccc(-c2cc(C(F)F)nc(-n3nc(C)cc3C)n2)cc1	VP16 counter 1.4µM, RORgamma inh 0.89µM
O=C(NC(=S)NCCc1ccccc1)c1ccccc1	VP16 counter inconclusive, RORgamma inh 5.62µM
COC(=O)c1cc(NC(=O)c2c(-c3ccccc3)noc2C)ccc1N1CCOCC1	none
CCOCCc1nn2c(=O)cc(COC(=O)c3ccc(NC(=O)c4ccc(F)cc4)cc3)nc2s1	none (no result: VP16 counter, Integrin act MD, RORgamma inh, Giardia kill)
Cc1ccc(/C=N/n2c(C3CCCCC3)n[nH]c2=S)s1	VP16 counter 3.2µM, RORgamma inh 3.2µM (no result: ERG-DNA inh)
COc1cccc(C(=O)NC(=S)Nc2ccc(Cl)c(C(=O)O)c2)c1	none
CN(C)C(=O)CCCc1nc(-c2ccc(Cl)cc2)no1	none
O=S(=O)(c1ccc(NC(=S)NCCC(c2ccccc2)c2ccccc2)cc1)N1CCOCC1	none

Screening results from PubChem BioAssay.
